The structures appear in SMILES notation. About 83,000 compounds went through this panel and 20% of them were active in at least one assay; those are over-represented in the sample as a whole.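 Treatment: one concentration, 48 hours, 96-well format. Scoring: percent growth, with anything below 10 considered active.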 A number with no mark means an inactive call. Active and inactive are the calls of the source.

For the first assay, the system named is NCI-H460 lung. Briefly: NCI-60 one-dose screen, 48 h (100 = growth as untreated, 0 = no growth, -100 = all killed). As to conditions: 10 µM unless noted.
Turning to `COc1ccc(C2=NN3C(C2)c2cc(Br)ccc2OC3c2ccncc2)cc1` (stereo not drawn), the growth is 59.4%.
For `C=CC(=O)NCc1cccc(Nc2ncc(Br)c(NCCCNC(=O)C3CCC3)n2)c1`, the growth is -41.9% (active).
The same measure, in the same setting: under `O=C(O)/C=C/c1cn(-c2ccccc2)nc1-c1ccc(F)cc1` stands 101%.
Still for that read-out and setting: under `CCNCCNc1c(C)c(-c2ccc(C(F)(F)F)cc2)c(C#N)c2nc3ccccc3n12` stands 94.1%; under `O=C1CCc2c(sc3[nH]c(=S)n(-c4cc(C(F)(F)F)cc(C(F)(F)F)c4)c(=O)c23)C1`, 5% (active).
Consider `COc1cc2cc(Oc3ccc(NC(=O)Nc4ccc(F)c(C(F)(F)F)c4)cc3)c(C)nc2cc1OCCN1CCCCC1`, for which the growth was -69.2% (active).
`Cc1ccc2c(c1)CC(O)CC1C(=O)N(CCO)CC(=O)N21` (stereo not drawn): the growth is 109%.
For `CC(C)(C)CC(C)(C)Nc1c(-c2c(O)c3ccccc3oc2=O)nc2sccn12`, the growth was 111%.
For `O=C1NC(=O)C(=Cc2cc(-c3ccc(Cl)cc3)n(-c3ccccc3)n2)C(=O)N1`, the growth was 98.6%.
Same read-out and setting: under `CCOC(=O)c1c2c(n3ccc(NC(=O)CCN4CCCC4)cc13)C(=O)c1ncccc1C2=O` stands -79.9% (active); under `COc1ccc(-c2ccc(-c3ccc(C(=N)N)o3)o2)cc1`, 0.541% (active).
The same measure, in the same setting: to `CC(C)c1nc(N(C)S(C)(=O)=O)nc(-c2ccc(F)cc2)c1/C=C/C(=O)C[C@@H](O)CC(=O)O` belongs 108%; to `CCOc1cc(\C=N/N=C(N)/C(N)=N\N=C/c2ccc(O)c(OCC)c2)ccc1O`, 107%.

The next assay concerns HOP-92 NSCLC. Described as above. As to conditions: 10 µM unless noted.
As to `C=C1C(=O)O[C@H]2[C@H]1CC/C(COC(=O)NCc1ccc(Cn3c(=O)sn(CCCC)c3=O)cc1)=C\CC[C@@]1(C)O[C@@H]21`, the growth is -6.79% (active).
As for `O=C(Nc1ncc(Cc2ccccc2)s1)c1cc(-c2ccccc2)nc2ccccc12`, the growth was 84.1%.
With `CC(=O)Oc1ccccc1C(=O)N(Cc1ccc2c(Cl)cc(Cl)c(O)c2n1)c1ccccc1`, the growth is 61.6%.
Same read-out and setting: to `O=C(Nc1ccccc1)Nc1ccccc1CNc1nc(Nc2ccc(OCCN3CCCC3)cc2)ncc1Cl` belongs 65.1%.
Same read-out and setting: to `C#Cc1ccc(NC(=O)Cc2ccc(/C=C/C(=O)c3nccn3C)cc2)cc1` belongs 96.5%.
For the compound `O=C(O)c1nn(-c2ccc(Cl)cc2)nc1N1CCCC1`, the growth is 77.1%.
On to `CCc1ccc(Cc2cnc(NC(=O)c3cc(C)oc3C)s2)cc1`, for which the growth is 45%.
In the case of `O=C(NCCN1CCOCC1)c1cncnc1Nc1ccc2c(ccn2Cc2ccccn2)c1`, the growth was 93.8%.
Consider `CC/C(=C(/c1ccc(Cl)cc1)c1ccc(OCCN2CCCCCC2)cc1)c1ccccc1`, for which the growth is 80.3%.
Take `CC(=O)OCC(=O)O[C@@H]1C[C@]2(C(C)C)O[C@@]1(C)[C@@H]1CC[C@@H](C)[C@H]1[C@@H]2OC(=O)/C=C/c1ccccc1`: the growth is 67.4%.
For `COc1ccc(C(=O)/C=C/c2ccc(C)cc2)cc1S(N)(=O)=O`, the growth is 41.2%.
On the same count and under the same terms, under `Cc1ccc(Nc2oc(-c3ccccc3)nc2[P+](c2ccccc2)(c2ccccc2)c2ccccc2)cc1` stands -44.8% (active).
Take `COc1ccc(N/N=C/c2ccc3c(c2)Sc2ccccc2N3C)cc1`: the growth is 67.5%.
Take `COc1ccc(N2C(=O)/C(=C/C(Cl)=C/c3ccc([N+](=O)[O-])cc3)SC2=S)cc1`: the growth was -33.8% (active).
On the same count and under the same terms, under `COc1ccc(C2=C/C(=C\c3ccccc3O)C(=O)N2Cc2ccccc2)cc1` stands 64.6%.
Regarding `COC(=O)[C@H]1Cc2c([nH]c3ccccc23)[C@H](c2ccc3c(c2)OCO3)N1`, the growth was 84.9%.
For the compound `O=C(Nc1ncc(Cc2ccccc2)s1)c1ccc2c(c1)OCCO2`, the growth was 57.8%.
On the same count and under the same terms, to `CC(=O)CC(=O)c1ccccc1.[Cu+2]` belongs 120%.
Same read-out and setting: under `COC1CC(O)C2=C(CC3C(/C(C)=C\CC=C(C)C)CCC3(C)O2)C1=O` (stereo not drawn) stands 97.5%; under `Nc1c(C(=O)c2ccc(Cl)cc2)sc(Nc2ccccc2)c1-c1nc2ccccc2s1`, -18.7% (active).
Take `C=CC(=O)Nc1ccc2ncnc(Nc3cccc(NS(=O)(=O)CCC)c3Cl)c2c1`: the growth is 35.1%.
On to `CCN1C(=O)N(CC)C2C1NC(=S)N2/N=C/C=C/c1ccccc1` (stereo not drawn), for which the growth was 27.8%.
On the same count and under the same terms, under `Oc1cccc2c1NCCC2` stands -16.6% (active); under `CCOC(=O)c1cnc2sc(-c3ccc(OC)cc3)nc2c1Cl`, 94.7%.
`Cc1ccc2nc(/C=C/c3ccc(N(C)C)cc3)cc(C)c2c1`: the growth was 25.7%.
For the compound `C=CCOC(=O)C1=C(C)N(CC)C(=O)N(CC)C1c1c(Cl)n(C)c2ccccc12` (stereo not drawn), the growth was 21.6%.
As to `C=C(C)[C@@H]1CC[C@]2(COC(=O)c3cccnc3)CC[C@]3(C)[C@H](CC[C@@H]4[C@@]5(C)CCCN(C(=O)c6cccnc6)C(C)(C)[C@@H]5CC[C@]43C)[C@@H]12`, the growth is 32.9%.
The same measure, in the same setting: under `COc1ccc(C2=NN3C(C2)c2cc(Br)ccc2OC3c2ccncc2)cc1` (stereo not drawn) stands 82.7%; under `C=CC(=O)NCc1cccc(Nc2ncc(Br)c(NCCCNC(=O)C3CCC3)n2)c1`, -11.5% (active); under `O=C(O)/C=C/c1cn(-c2ccccc2)nc1-c1ccc(F)cc1`, 84.3%.
On to `CCNCCNc1c(C)c(-c2ccc(C(F)(F)F)cc2)c(C#N)c2nc3ccccc3n12`, for which the growth was 47.1%.
The same measure, in the same setting: to `O=C1CCc2c(sc3[nH]c(=S)n(-c4cc(C(F)(F)F)cc(C(F)(F)F)c4)c(=O)c23)C1` belongs -61.8% (active); to `COc1cc2cc(Oc3ccc(NC(=O)Nc4ccc(F)c(C(F)(F)F)c4)cc3)c(C)nc2cc1OCCN1CCCCC1`, 33.5%; to `Cc1ccc2c(c1)CC(O)CC1C(=O)N(CCO)CC(=O)N21` (stereo not drawn), 124%.
On to `CC(C)(C)CC(C)(C)Nc1c(-c2c(O)c3ccccc3oc2=O)nc2sccn12`, for which the growth is 107%.
As to `O=C1NC(=O)C(=Cc2cc(-c3ccc(Cl)cc3)n(-c3ccccc3)n2)C(=O)N1`, the growth was 94.4%.
Regarding `CCOC(=O)c1c2c(n3ccc(NC(=O)CCN4CCCC4)cc13)C(=O)c1ncccc1C2=O`, the growth was 56.2%.
The same measure, in the same setting: to `COc1ccc(-c2ccc(-c3ccc(C(=N)N)o3)o2)cc1` belongs 27%; to `CC(C)c1nc(N(C)S(C)(=O)=O)nc(-c2ccc(F)cc2)c1/C=C/C(=O)C[C@@H](O)CC(=O)O`, 84.2%.
Turning to `CCOc1cc(\C=N/N=C(N)/C(N)=N\N=C/c2ccc(O)c(OCC)c2)ccc1O`, the growth is 116%.
